Results reported in PubChem BioAssay (NCI).
Compounds without any hit were thinned out: in the full panel of roughly 83,000, 20% have a hit.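 For each line, cells grew in 96-well plates with the test compound present at a single concentration for 48 hours.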 Unmarked numbers belong to inactive results. Active and inactive are the calls of the source. How the source made its calls: active means growth percent below 10; inactive means the rest.

Legend:
Experiment in all cases: NCI-60 one-dose screen, 48 h (100 = growth as untreated, 0 = no growth, -100 = all killed)
Settings in all cases: 10 µM unless noted
[1] = tested on: NCI-H23 lung
[2] = tested on: NCI-H226 lung
[3] = tested on: HOP-62 NSCLC
[4] = tested on: NCI-H460 lung
[5] = tested on: NCI-H522 lung
[6] = tested on: A549/ATCC NSCLC
[7] = tested on: 786-0 renal
[8] = tested on: COLO 205 colon
[9] = tested on: DU-145 prostate
[10] = tested on: K-562 leukemia
[11] = tested on: MALME-3M melanoma
[12] = tested on: MDA-MB-231 breast
[13] = tested on: RXF 393 renal
[14] = tested on: SF-268 CNS
[15] = tested on: SF-295 CNS
[16] = tested on: SF-539 CNS
[17] = tested on: UACC-257 melanoma
[18] = tested on: M14 melanoma
[19] = tested on: HOP-92 NSCLC

Row | Structure (SMILES) | growth [1] | growth [2] | growth [3] | growth [4] | growth [5] | growth [6] | growth [7] | growth [8] | growth [9] | growth [10] | growth [11] | growth [12] | growth [13] | growth [14] | growth [15] | growth [16] | growth [17] [%] | growth [18] | growth [19]
1 | NC(N)=Nc1nc2ccccc2o1 | 108% | 107% | 88.4% | 99.8% | 107% | 109% | 109% | 138% | 89.3% | 104% | 119% | 103% | 114% | 88.4% | 112% | 96.2% | 121 | 80% | –
2 | COc1ccc(-c2nc(/C=N/Nc3cc(C)nc4ccc(Br)cc34)c(C)o2)cc1 | -41.9% (active) | -37.4% (active) | 64.5% | -80.6% (active) | -58.4% (active) | -61% (active) | -81.5% (active) | -75.6% (active) | -90.2% (active) | -49.1% (active) | -84.6% (active) | -89.2% (active) | -90.9% (active) | -72.9% (active) | -90.4% (active) | -96.1% (active) | 108 | 1.07% (active) | -84.3% (active)
3 | COc1ccc(-c2ccc(-c3ccc(C(=N)N)s3)s2)cc1Cl | 45.4% | 79.3% | 70.9% | -36.5% (active) | 0.287% (active) | -69.8% (active) | 72.3% | -48.4% (active) | 0.775% (active) | -37.4% (active) | 64.3% | -42.3% (active) | -87.5% (active) | 76.8% | 10.8% | 65.7% | 106 | 97.2% | 16.5%
4 | CCCCCCCC[C@@H](O)CC(=O)N[C@@H](CC(N)=O)C(=O)N[C@@H](CCC(N)=O)C(=O)N[C@@H](CC(=O)c1cc(C)cc(O)c1C(=O)c1c(O)cccc1O)CC(C)C | 23.5% | 89.1% | 6.71% (active) | 23.4% | -22.5% (active) | 60.1% | 11.6% | 13.5% | 54% | 23.8% | 51.3% | 12.1% | -49.5% (active) | 9.65% (active) | 21% | -5.78% (active) | 14.9 | -12.3% (active) | -17.8% (active)
5 | CC(=O)OC[C@]12CC[C@H]3[C@@H](C[C@H]4O[C@]45CC=CC(=O)[C@]35C)[C@]1(O)CC[C@@]2(O)[C@@](C)(O)C1CC(C)=C(C)C(=O)O1 (stereo partly specified) | -32.9% (active) | -28.5% (active) | -34% (active) | -51.3% (active) | -54.1% (active) | 6.23% (active) | -19.6% (active) | -35.7% (active) | 7.44% (active) | 5.58% (active) | -58.4% (active) | -14.7% (active) | -62.8% (active) | -49.5% (active) | -11.9% (active) | -42.7% (active) | 13.7 | 2.6% (active) | -34.6% (active)
6 | COc1cc(C2CC(c3ccc4c(c3)OCO4)=NN2C=O)cc(OC)c1OC (stereo unspecified) | 59.9% | 58.3% | 36.7% | 15.3% | -3.85% (active) | 46.2% | 37.4% | 12.6% | 31.7% | 17.6% | -3.87% (active) | 68% | 45.7% | 44.8% | -1.84% (active) | – | 65.3 | 26.7% | 74.6%
7 | COc1ccc(/C=C2\Oc3cc(OCCCN4CCCC4)ccc3C2=O)cc1 | 87.2% | 93% | 89.7% | 68.5% | 85.7% | 90.6% | 93% | 93.5% | 95.4% | -25% (active) | 108% | 93.8% | 78.9% | 88.9% | 98.7% | 79.7% | 101 | 84.4% | 82.2%
8 | O=C(Nc1ccncc1)C(=O)c1cn(S(=O)(=O)c2ccc(Br)cc2)c2ccccc12 | 46.9% | 77.8% | 44.7% | 68.4% | 18.3% | 75.6% | 54.9% | 103% | 62.6% | 26.5% | 49.6% | 43% | 60.1% | 52.2% | 29.6% | 43.8% | 69.4 | 31.6% | 48.6%
9 | COc1ccc2c(c1)cn1c3ccc(OC)cc3[nH]c(=O)c21 | 33.3% | 5.93% (active) | 5.85% (active) | -51% (active) | -44.9% (active) | -57% (active) | -88.3% (active) | -61.3% (active) | -87.1% (active) | -28.1% (active) | 42.1% | -86.9% (active) | -82.2% (active) | -14% (active) | -84.9% (active) | -84.9% (active) | 54.7 | -65.1% (active) | 28.4%
10 | Nc1cccc(Cl)c1N | 85.2% | 101% | 108% | 101% | 71.1% | 109% | 110% | 104% | 117% | 102% | 116% | 99.3% | 121% | 104% | 118% | 90.4% | 113 | 104% | 106%
11 | C=COC(=O)CCCCCCCCC | 108% | 107% | 120% | 106% | 85.9% | 108% | 102% | 111% | 114% | – | 104% | 102% | 106% | 101% | 115% | 113% | 107 | 108% | 99%
12 | CCCCOc1ccc(/C=C2/SC(N3CCOCC3)=NC2=O)cc1OCC | 98.6% | 92% | 104% | 99.5% | 75% | 96% | – | 113% | 99.4% | 86.4% | 93.1% | 83.8% | 94.6% | 99.2% | 100% | 86.4% | 108 | 91.8% | 70.7%
13 | O=C1CCCCC1(c1ccccc1)c1ccccc1 | 98.8% | 99.8% | 103% | 103% | 99% | 110% | 109% | 109% | – | – | – | 101% | 93.8% | 98.2% | 97% | 94% | 106 | 99% | 89.3%
14 | CCOC(=O)NNC(=S)Nc1ccccc1 | 99.5% | 103% | 102% | 108% | 100% | 96.3% | 103% | 131% | 118% | 113% | 110% | 115% | 113% | 103% | 102% | 98.9% | 102 | 108% | 93.5%
15 | CC1(C)C(=O)/C(=C\c2ccc(C(F)(F)F)cc2)C[C@]2(C)[C@H]3CC[C@@H]4[C@H]5[C@H](C(=O)/C=C/c6ccc(C(F)(F)F)cc6)CC[C@]5(CO)CC[C@@]4(C)[C@]3(C)CC[C@@H]12 | 100% | 91.4% | 101% | 99.4% | 97.9% | 90.6% | 107% | 115% | 109% | 86.9% | 96.2% | 98.4% | 103% | 89.7% | – | 93.7% | 101 | 93.1% | 93.7%
16 | CC(C)(C)n1cc(-c2ccnc(NCCNS(=O)(=O)c3ccc(F)cc3)c2)c(-c2cccc(O)c2)n1 | 58.2% | 50.4% | 78.9% | 29.8% | 50.4% | 47.5% | 26% | -2.98% (active) | 74.9% | 15.4% | 53.5% | 41% | 60% | 54.7% | 42.5% | 58.3% | 64.9 | 46.2% | 58.3%
